In assay [1] the target is Estrogen receptor (Homo sapiens) (UniProt P03372). The assay is described as follows: qHTS assay to identify small molecule antagonists of the estrogen receptor alpha (ER-alpha) signaling pathway using the BG1 cell line in the presence of 0.1 nM 17-beta-estradiol (AID 1259244). Note: nearly all actives have a fitted effect of over 50% in size. Summed up:
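Estradiol at 0.1 nM (final) stimulates the endogenous ER-alpha of VM7Luc4E2 cells carrying an ERE-driven luciferase; compounds are co-incubated 22 h at 37C and luciferase output quantified by luminescence.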
(In general: Quantitative high-throughput screening tests each substance at several concentrations.)

A short description of assay [2]: qHTS assay to identify small molecule HDAC inhibitors (AID 1259364).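 Note: wild-type HCT-116 cells with endogenous class I/II HDAC activity; top concentration of the series differs between compounds; nearly all actives have a fitted effect of over 45% in size.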 Summed up:
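Read-out: luminescence of HDAC-Glo I/II reagent, 30 min RT, reflecting class I/II deacetylase activity in whole HCT-116 cells pre-exposed 2 h to DMSO-dissolved compounds.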

Assay [3] can be described thus: qHTS assay to identify small molecule HDAC inhibitors - cell viability counter screen (AID 1259365). Note: series mostly up to about 92 µM; nearly all actives have a fitted effect of over 50% in size. The essentials:
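Wild-type HCT-116 cells, 1,500/well, cultured overnight, then compound-treated 2 h at 37 C. Viability measured as ATP luminescence with CellTiter-Glo after 30 min at room temperature.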

Assay [4] is described as follows: qHTS assay to identify small molecule agonists of the sonic hedgehog signaling (Shh) pathway - cell viability counter screen (AID 1259366). Note: nearly all actives have a fitted effect of over 50% in size. Note: potency is the fitted concentration of half-maximal effect. Summed up:
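NIH/3T3-derived Gli1-Luc reporter cells, 2,000 per well, received compound after 4 h and were treated about 23 h at 37C. Viability measured in the same wells by CellTiter-Fluor fluorescence after 1 h.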

A short description of assay [5]: qHTS assay to identify small molecule antagonists of the sonic hedgehog signaling (Shh) pathway - cell viability counter screen (AID 1259367). Note: nearly all actives have a fitted effect of over 55% in size. Note: potency is the fitted concentration of half-maximal effect. Summed up: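 NIH/3T3-derived Gli1-Luc reporter cells (2,000 per well) rested 4 hr at 37 C, then received DMSO compounds plus conditioned medium. After 23 hr of treatment, CellTiter-Fluor was added for 1 hr at 37C and fluorescence read.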

Assay [6] can be described thus: qHTS assay to identify small molecule agonists of the sonic hedgehog signaling (Shh) pathway (AID 1259368; calls by dose curve;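 note: NIH/3T3-derived 3T3Gli1-Luc cells carrying a stable Gli1-driven firefly luciferase reporter; series mostly up to about 92 µM; nearly all actives have a fitted effect of over 15% in size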). Summed up: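 A Gli1 transcriptional response element controlled firefly luciferase in 3T3Gli1-Luc cells. Compounds and a positive control were added 4 hr after plating, and cells were incubated a further 24 hr at 37 C before luminescence detection.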
Assay [7] in a line: qHTS assay to identify small molecule antagonists of the sonic hedgehog signaling (Shh) pathway (AID 1259369; calls by dose curve; note: nearly all actives have a fitted effect of over 45% in size; note: potency is the fitted concentration of half-maximal effect). Summed up: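 For antagonist detection, the reporter line received test compounds together with conditioned medium, incubated 24hr at 37 C, 5% CO2, then luminescence was recorded following 30min room-temperature luciferase reagent incubation.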
Assay [8] is described as follows: qHTS assay to identify small molecule agonists of the androgen receptor (AR) signaling pathway in the presence of an antagonist - cell viability counter screen (AID 1259379).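 Note: MDA-kb2 human breast cancer cells carrying an MMTV luciferase reporter; series mostly up to about 92 µM; nearly all actives have a fitted effect of over 25% in size.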 The essentials:
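Seed MDA-kb2 at 3,000 cells/well; incubate 5 hr, 37C, 0% CO2. Add nilutamide to 3.0uM final, then pin compounds at 15 concentrations. Incubate 16 hr. Add CellTiter-Fluor at 15 hr, read fluorescence after 1 hr.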

Assay [9] can be described thus: qHTS assay to identify small molecule antagonists of the estrogen receptor beta (ER-beta) signaling pathway - cell viability counter screen (AID 1259382).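 Note: HEK293T cells carrying ER-beta-UAS-bla reporter stimulated with estradiol; series mostly up to about 92 µM; nearly all actives have a fitted effect of over 55% in size.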 Summed up:
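In this multiplexed counter screen, cells were seeded at 2,000 per well in medium with 2% charcoal-stripped FBS and incubated 6 hr before compound and 1nM final E2 were added. Sixteen hours later, ATP-based luminescence reported viability.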

The target of assay [10] is Estrogen receptor (Homo sapiens) (UniProt P03372). The assay is described as follows: qHTS assay to identify small molecule agonists of the estrogen receptor alpha (ER-alpha) signaling pathway in the presence of an antagonist (AID 1259383; calls by dose curve; note: top concentration of the series differs between compounds; nearly all actives have a fitted effect of over 15% in size). The essentials: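 Stably transfected VM7Luc4E2 reporter cells, kept 5 days in charcoal-stripped serum, received ICI-182,780 at 10.0nM final before compound addition. Following 22hr incubation at 37C and 5% CO2, luciferase signal was read by luminescence.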

Assay [11] concerns the target Thyrotropin receptor (Homo sapiens) (UniProt P16473). The assay is described as follows: qHTS assay to identify small molecule antagonists of the thyroid stimulating hormone receptor (TSHR) signaling pathway (AID 1259385; calls by dose curve; note: nearly all actives have a fitted effect of over 20% in size). Summed up: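 TSHR-HEK293 cells were plated and held 18 h at 37C/5% CO2, then given compound plus Ro20-1724 and stimulated with TSH at 1.5 ng/mL final. After 30 min at room temperature, cAMP was detected with cAMP-d2/anti-cAMP-cryptate (1 h) by fluorescence.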

Assay [12] is described as follows: qHTS assay to identify small molecule agonists of the estrogen receptor alpha (ER-alpha) signaling pathway in the presence of an antagonist - cell viability counter screen (AID 1259386).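 Note: series mostly up to about 92 µM; cells exposed to compounds for 22 h at 37 °C before the viability read; nearly all actives have a fitted effect of over 30% in size.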 Summed up:
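Viability counter screen using VM7Luc4E2 (full-length ER-alpha, four ERE-luciferase). The cells were treated with compounds alongside ICI-182,780 10.0nM for 22hr, and live-cell protease fluorescence was quantified with CellTiter-Fluor.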

The target in assay [13] is Progesterone receptor (Homo sapiens) (UniProt P06401). The assay is described as follows: qHTS assay to identify small molecule agonists of the progesterone receptor (PR) signaling pathway (AID 1346784; calls by dose curve; note: nearly all actives have a fitted effect of over 30% in size). The essentials: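 PR-UAS-bla HEK 293T cells (beta-lactamase reporter under UAS) in 2% charcoal-stripped FBS, dosed with 23 nL compound after 6 hr, incubated 16hr at 37C. LiveBLAzer B/G FRET substrate added, fluorescence read after 2 hours.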

Assay [14] is described as follows: qHTS assay to identify small molecule antagonists of the progesterone receptor (PR) signaling pathway - cell viability counter screen (AID 1346798). Note: series mostly up to about 92 µM; nearly all actives have a fitted effect of over 50% in size. Summed up: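 PR-UAS-bla HEK293T cells, 3,000/well in 2% charcoal-stripped FBS medium, dosed with compounds plus R5020 agonist and incubated 16 h at 37C. Viability then measured in the same wells by CellTiter-Glo luminescence after 30 min at RT.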

The nature of assay [15]: qHTS assay to identify small molecule agonists of the estrogen receptor beta (ER-beta) signaling pathway - cell viability counter screen (AID 1259380). Note: nearly all actives have a fitted effect of over 30% in size. The essentials:
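CellTiter-Glo read, 30 min RT, same wells as bla assay; cells ER-beta-UAS-bla HEK293T; 16 hr compound, 37C; medium 2% charcoal-stripped FBS.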

Assay [16] can be described thus: qHTS assay to identify small molecule agonists or antagonists of the thyroid stimulating hormone receptor (TSHR) signaling pathway - wild type cell line counter screen (AID 1259384; calls by dose curve). The essentials: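 Wild-type HEK293 cells were plated 18 h at 37 C/5% CO2, pin-dosed with compound plus Ro20-1724 medium, held 30 min at room temperature, then given cAMP-d2 and anti-cAMP-cryptate; fluorescence was read after 1 h. Fifteen concentrations, triplicate.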

In assay [17] the target is Progesterone receptor (Homo sapiens) (UniProt P06401). The assay is described as follows: qHTS assay to identify small molecule antagonists of the progesterone receptor (PR) signaling pathway (AID 1346795; active = well fitted inhibition curve with a large enough effect in the signal ratio in the repeat runs, not every such curve was filed as active; the % refers to the signal ratio). The essentials:
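PR-UAS-bla HEK293T cells with beta-lactamase reporter under UAS control, in 2% charcoal-stripped FBS, treated with compounds plus 1 nM promegestone (R5020, final) for 16 hr at 37C. Read-out: FRET beta-lactamase substrate fluorescence after 2 hr at room temperature.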

Assay [18] has as its target Androgen receptor (Homo sapiens) (UniProt P10275). The assay is described as follows: qHTS assay to identify small molecule agonists of the androgen receptor (AR) signaling pathway in the presence of an antagonist (AID 1259381; calls by dose curve; note: nearly all actives have a fitted effect of over 15% in size). The essentials:
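Test compounds at 15 concentrations were incubated for 16hr with MDA-kb2 reporter cells in presence of 3.0uM nilutamide (final). Signal: ONE-Glo luciferase luminescence.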

The target in assay [19] is Estrogen receptor beta (Homo sapiens) (UniProt Q92731). The assay is described as follows: qHTS assay to identify small molecule agonists of the estrogen receptor beta (ER-beta) signaling pathway (AID 1259377; active = well fitted activation curve with a large enough effect in the signal ratio in the repeat runs, not every such curve was filed as active; the % refers to the signal ratio). Summed up:
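ER-beta-UAS-bla HEK293T cells in medium with 2% charcoal-stripped FBS were exposed to compounds for 16 h at 37C. Beta-lactamase reporter activity was read as fluorescence after 2 h with LiveBLAzer B/G FRET substrate at room temperature.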

Inconclusive results are not listed. Some structures have more than one record in an assay (separate samples or runs), and their calls can disagree. Calls of active or inactive are those of the source. Unless noted, calls come from the whole dose curve; as a rule, active = well fitted curve in the direction sought with a large enough effect in the repeat runs; inconclusive = weak or mixed curves; inactive = no such curve, though single readings can be large; an effect the other way counts as inactive or inconclusive.

Sequence of Androgen receptor (Homo sapiens) (P10275 whole entry, looked up): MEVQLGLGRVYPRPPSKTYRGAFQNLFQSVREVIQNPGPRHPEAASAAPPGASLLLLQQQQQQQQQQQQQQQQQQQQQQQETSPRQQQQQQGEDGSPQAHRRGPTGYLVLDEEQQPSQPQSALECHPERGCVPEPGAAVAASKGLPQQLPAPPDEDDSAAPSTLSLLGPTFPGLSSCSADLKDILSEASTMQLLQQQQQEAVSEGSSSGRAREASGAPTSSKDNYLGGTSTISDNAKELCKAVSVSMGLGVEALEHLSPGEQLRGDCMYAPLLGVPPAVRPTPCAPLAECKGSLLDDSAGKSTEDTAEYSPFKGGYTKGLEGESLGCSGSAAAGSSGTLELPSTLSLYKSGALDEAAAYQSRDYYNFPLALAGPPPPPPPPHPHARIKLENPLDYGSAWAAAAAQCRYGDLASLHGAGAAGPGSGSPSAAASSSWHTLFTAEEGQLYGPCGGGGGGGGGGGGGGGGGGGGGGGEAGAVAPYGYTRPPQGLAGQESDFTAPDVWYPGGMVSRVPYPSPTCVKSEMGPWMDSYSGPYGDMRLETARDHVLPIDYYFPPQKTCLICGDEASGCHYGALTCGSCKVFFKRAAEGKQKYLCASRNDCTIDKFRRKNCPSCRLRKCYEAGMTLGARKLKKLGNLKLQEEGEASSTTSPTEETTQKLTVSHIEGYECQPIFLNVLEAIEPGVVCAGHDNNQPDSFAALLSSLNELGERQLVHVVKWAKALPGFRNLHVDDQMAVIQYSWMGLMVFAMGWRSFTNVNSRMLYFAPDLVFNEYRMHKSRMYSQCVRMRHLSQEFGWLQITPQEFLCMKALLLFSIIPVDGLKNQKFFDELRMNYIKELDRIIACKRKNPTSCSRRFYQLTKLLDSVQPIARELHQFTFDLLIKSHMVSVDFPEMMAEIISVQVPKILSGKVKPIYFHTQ
Sequence of Estrogen receptor (Homo sapiens) (P03372 whole entry, looked up): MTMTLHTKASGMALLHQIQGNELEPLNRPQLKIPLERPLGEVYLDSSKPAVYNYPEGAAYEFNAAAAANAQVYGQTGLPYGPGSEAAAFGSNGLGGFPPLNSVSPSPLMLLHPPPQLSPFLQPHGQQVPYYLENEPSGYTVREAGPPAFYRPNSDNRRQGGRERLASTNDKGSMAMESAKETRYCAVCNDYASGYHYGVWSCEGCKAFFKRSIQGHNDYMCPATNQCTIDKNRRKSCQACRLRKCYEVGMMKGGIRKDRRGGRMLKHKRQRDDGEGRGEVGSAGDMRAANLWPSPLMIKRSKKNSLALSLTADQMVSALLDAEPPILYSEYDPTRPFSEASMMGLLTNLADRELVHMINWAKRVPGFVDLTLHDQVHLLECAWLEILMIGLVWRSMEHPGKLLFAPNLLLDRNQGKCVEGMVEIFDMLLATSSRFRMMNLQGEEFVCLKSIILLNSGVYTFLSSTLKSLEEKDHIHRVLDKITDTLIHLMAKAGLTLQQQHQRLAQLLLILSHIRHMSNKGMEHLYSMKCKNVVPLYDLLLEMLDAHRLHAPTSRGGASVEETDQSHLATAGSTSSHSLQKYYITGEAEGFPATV
Sequence of Progesterone receptor (Homo sapiens) (P06401 whole entry, looked up): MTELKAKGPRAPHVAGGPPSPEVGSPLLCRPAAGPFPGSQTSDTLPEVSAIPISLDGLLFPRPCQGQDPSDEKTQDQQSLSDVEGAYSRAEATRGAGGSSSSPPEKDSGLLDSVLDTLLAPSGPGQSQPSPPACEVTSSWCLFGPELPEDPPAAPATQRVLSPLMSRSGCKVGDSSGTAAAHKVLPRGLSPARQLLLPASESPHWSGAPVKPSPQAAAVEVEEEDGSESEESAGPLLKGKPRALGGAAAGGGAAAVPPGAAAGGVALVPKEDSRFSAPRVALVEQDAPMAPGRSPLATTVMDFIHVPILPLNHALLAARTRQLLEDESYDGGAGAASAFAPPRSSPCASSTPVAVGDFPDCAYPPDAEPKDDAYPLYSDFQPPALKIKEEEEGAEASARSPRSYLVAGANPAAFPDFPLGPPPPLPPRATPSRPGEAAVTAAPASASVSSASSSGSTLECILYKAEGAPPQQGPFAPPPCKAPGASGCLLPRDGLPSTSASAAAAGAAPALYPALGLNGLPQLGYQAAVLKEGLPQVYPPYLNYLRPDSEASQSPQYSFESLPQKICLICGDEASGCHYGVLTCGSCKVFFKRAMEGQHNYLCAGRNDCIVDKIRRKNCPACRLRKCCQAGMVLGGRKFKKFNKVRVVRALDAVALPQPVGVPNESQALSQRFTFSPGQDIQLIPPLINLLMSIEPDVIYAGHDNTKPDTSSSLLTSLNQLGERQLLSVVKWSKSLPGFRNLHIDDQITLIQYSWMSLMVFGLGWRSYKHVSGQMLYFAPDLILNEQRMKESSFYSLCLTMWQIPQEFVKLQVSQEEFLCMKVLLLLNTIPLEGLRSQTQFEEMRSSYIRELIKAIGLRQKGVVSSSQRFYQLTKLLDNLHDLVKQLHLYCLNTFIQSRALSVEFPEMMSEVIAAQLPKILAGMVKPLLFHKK
Sequence of Thyrotropin receptor (Homo sapiens) (P16473 whole entry, looked up): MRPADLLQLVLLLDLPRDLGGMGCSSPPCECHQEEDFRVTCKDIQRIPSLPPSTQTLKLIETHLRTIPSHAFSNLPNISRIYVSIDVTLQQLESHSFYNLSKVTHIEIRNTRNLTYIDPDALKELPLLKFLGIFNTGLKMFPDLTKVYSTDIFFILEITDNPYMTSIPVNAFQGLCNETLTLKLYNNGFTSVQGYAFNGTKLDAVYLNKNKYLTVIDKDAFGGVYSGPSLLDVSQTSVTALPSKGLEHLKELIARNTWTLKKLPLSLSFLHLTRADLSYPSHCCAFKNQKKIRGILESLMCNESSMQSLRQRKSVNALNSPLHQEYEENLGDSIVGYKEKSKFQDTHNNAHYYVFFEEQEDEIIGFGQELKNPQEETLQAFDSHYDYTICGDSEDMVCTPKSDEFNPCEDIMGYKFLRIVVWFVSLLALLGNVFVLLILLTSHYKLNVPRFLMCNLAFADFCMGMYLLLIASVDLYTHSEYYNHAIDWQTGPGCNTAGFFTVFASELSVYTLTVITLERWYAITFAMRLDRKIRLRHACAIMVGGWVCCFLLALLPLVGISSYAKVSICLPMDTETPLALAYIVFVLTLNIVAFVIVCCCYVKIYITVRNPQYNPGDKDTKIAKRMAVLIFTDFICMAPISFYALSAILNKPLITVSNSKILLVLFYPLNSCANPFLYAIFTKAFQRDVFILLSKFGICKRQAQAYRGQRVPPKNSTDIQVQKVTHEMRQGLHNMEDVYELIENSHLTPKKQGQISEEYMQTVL
Sequence of Estrogen receptor beta (Homo sapiens) (Q92731 whole entry, looked up): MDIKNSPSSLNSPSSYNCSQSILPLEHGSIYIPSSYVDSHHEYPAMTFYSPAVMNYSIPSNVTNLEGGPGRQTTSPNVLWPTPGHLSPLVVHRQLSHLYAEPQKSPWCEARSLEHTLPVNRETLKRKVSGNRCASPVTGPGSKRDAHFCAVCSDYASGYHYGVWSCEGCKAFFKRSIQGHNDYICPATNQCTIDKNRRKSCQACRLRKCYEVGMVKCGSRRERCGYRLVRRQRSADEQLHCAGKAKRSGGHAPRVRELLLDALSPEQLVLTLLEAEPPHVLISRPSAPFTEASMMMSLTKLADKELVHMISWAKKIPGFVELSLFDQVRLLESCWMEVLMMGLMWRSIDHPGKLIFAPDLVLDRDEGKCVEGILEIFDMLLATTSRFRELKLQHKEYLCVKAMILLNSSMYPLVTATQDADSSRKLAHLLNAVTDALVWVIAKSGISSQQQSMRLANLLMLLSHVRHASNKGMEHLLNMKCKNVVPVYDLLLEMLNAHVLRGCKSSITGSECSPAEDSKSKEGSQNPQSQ

Take `CC(C)NC(=O)N1CC(=O)N(c2cc(Cl)cc(Cl)c2)C1=O`: the Potency result in assay [1], in assay [2], in assay [9], in [10], in assay [11] and in assay [14] was “inactive” each time. The compound was classed as inactive in assay [3], in assay [6], in [8], in assay [12] and in assay [13]. Further, the Potency in [4] is 48.6 µM (active) and inactive; in assay [5] it was 54.5 µM (active) and inactive; in assay [7], 10.9 µM (active).

In the case of `O=C1CCCN1`, the Potency result in assay [1], in assay [2], in assay [4], in [5], in assay [7] and in assay [15] was “inactive” in each case. In addition, the Potency result in assay [9], in assay [10], in [11], in [17] and in [14] was “inactive” each time. For the same compound, the outcome in [3], in assay [6], in assay [8], in [16], in [12] and in assay [13] was inactive.

For `C=C(C)CCl`, the Potency entry in [1], in assay [2], in [4], in assay [5], in assay [7] and in assay [15] was “inactive” throughout. For the same compound, the Potency entry in assay [9], in assay [10], in assay [17] and in assay [14] was “inactive” throughout. The outcome in assay [3], in assay [6], in [8], in assay [18], in assay [12] and in [13] was inactive.

`CC(=O)C=C(C)C`: the Potency entry in [1], in [2], in assay [4], in assay [5], in assay [15] and in [9] was “inactive” each time. The Potency result in assay [10], in assay [11], in assay [17] and in [14] was “inactive” in each case. Also, the compound was classed as inactive in assay [3], in assay [6], in [8], in assay [12] and in assay [13].

For `COC(=O)c1ccccc1C(=O)OC`, the Potency result in assay [1], in assay [2], in assay [4], in [5], in assay [7] and in [19] was “inactive” in each case. Besides, the Potency entry in assay [15], in assay [9], in assay [10], in assay [11], in [17] and in assay [14] was “inactive” each time. Also, the compound was called inactive in [3], in assay [6], in assay [8], in assay [12] and in assay [13].

With `CCOC(=O)c1ccccc1C(=O)OCC`, the Potency result in assay [1], in [2], in assay [4], in assay [5], in assay [7] and in assay [15] was “inactive” each time. Further, the Potency entry in [9], in assay [10], in assay [11], in assay [17] and in [14] was “inactive” throughout. For the same compound, the result in assay [3], in assay [6], in assay [8], in [12] and in assay [13] was inactive.

With `O=c1[nH]c2ccccc2c(=O)o1`, the Potency result in assay [1], in assay [2], in assay [4], in assay [5], in assay [7] and in [15] was “inactive” throughout. The Potency entry in assay [9], in assay [10], in assay [11], in [17] and in assay [14] was “inactive” each time. For the same compound, the result in [3], in assay [6], in [8], in assay [12] and in assay [13] was inactive.

`[N-]=[N+]=[N-]`: the Potency result in assay [1], in assay [2], in [4], in assay [5], in [7] and in assay [15] was “inactive” each time. Further, the Potency entry in assay [9], in assay [10], in assay [11], in [17] and in assay [14] was “inactive” in each case. The call in assay [3], in assay [6], in assay [8], in assay [18], in assay [12] and in [13] was inactive.

For the compound `COc1ccc2c3c1O[C@H]1[C@@H](O)C=C[C@H]4[C@@H](C2)N(C)CC[C@@]341`, the Potency entry in [1], in assay [2], in assay [15], in assay [9], in assay [10] and in assay [11] was “inactive” throughout. Further, the Potency entry in assay [17] and in assay [14] was “inactive” throughout. Further, the call in assay [3], in [6], in assay [8], in [12] and in assay [13] was inactive. For the same compound, the Potency is 21.3 µM (active) and inactive in [4]; 26.9 µM (active) and inactive in assay [5]; 2.69 µM (active) in assay [7].

Source of the values: PubChem BioAssay (Tox21).
